Reference: PubChem BioAssay (NCI)
This is part of a sample that, as a whole, favours compounds with a hit. Of some 83,000 tested, about 20% had one in any assay.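 Plates (96-well) were seeded with cells, treated with compound at one concentration, and incubated for 48 hours before percent growth was determined.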 Unmarked numbers belong to inactive results. Calls of active or inactive are those of the source. Rule for the calls: active = growth percent below 10; inactive = the rest.

Assays:
Assay in all cases: NCI-60 one-dose screen, 48 h (100 = growth as untreated, 0 = no growth, -100 = all killed)
Details in all cases: 10 µM
[1] = system: DU-145 prostate
[2] = system: K-562 leukemia
[3] = system: MDA-MB-231 breast
[4] = system: RXF 393 renal
[5] = system: SF-268 CNS
[6] = system: UACC-257 melanoma
[7] = system: M14 melanoma
[8] = system: HCT-15 colon
[9] = system: HT29 colon
[10] = system: SNB-75 CNS
[11] = system: SNB-19 CNS
[12] = system: U251 CNS
[13] = system: PC-3 prostate
[14] = system: SK-MEL-5 melanoma
[15] = system: UACC-62 melanoma
[16] = system: LOX IMVI melanoma
[17] = system: SK-MEL-28 melanoma
[18] = system: SF-295 CNS
[19] = system: SF-539 CNS

Row | SMILES | growth [1] | growth [2] | growth [3] | growth [4] | growth [5] | growth [6] | growth [7] | growth [8] | growth [9] | growth [10] | growth [11] | growth [12] | growth [13] | growth [14] | growth [15] | growth [16] | growth [17] | growth [18] | growth [19]
1 | CC(C)(C)c1nn(-c2ccccc2)c2c1CC1(CN2Cc2ccc(Cl)cc2)C(=O)c2ccccc2C1=O | 95.8% | 81.3% | 83.2% | 95.3% | 89% | 76.1% | 87.1% | 88.2% | 65.1% | 120% | 84.5% | 85.7% | 44.2% | 78.5% | 73.6% | 81.8% | 102% | – | –
2 | C#CC(C)(O)[C@@H]1C[C@H](CC(=O)O)C1(C)C (stereo not given in full) | 112% | 118% | 113% | 134% | 105% | 105% | – | 104% | 109% | 96% | 98.6% | 109% | 105% | 115% | 100% | 98.1% | 113% | 103% | 99.7%
3 | OC(CCN1CCCC1)(c1ccccc1)C1CCCCC1 (stereo not given) | 108% | 117% | 104% | 103% | 95.9% | 109% | 99.6% | 92.4% | 101% | 84% | 107% | 105% | 98.6% | 89.8% | – | 99.9% | 105% | 100% | –
4 | CC[N+](CC)=c1ccc2nc3c(cc(NCc4ccccc4)c4ccccc43)oc-2c1 | -95.8% (active) | -26.1% (active) | -69.6% (active) | -91.4% (active) | -15.9% (active) | -98.4% (active) | -74.4% (active) | -45.8% (active) | -62.9% (active) | – | -79.7% (active) | -95% (active) | -19% (active) | -97.4% (active) | -73% (active) | -64.2% (active) | – | -98.9% (active) | -87% (active)
5 | O=c1c(Br)ccc(Br)cc1Br | -72.3% (active) | -11.6% (active) | -3.63% (active) | -89.5% (active) | 14.3% | – | -70.2% (active) | -32.8% (active) | -41.6% (active) | – | 86.6% | – | -24.7% (active) | 32.4% | – | -76.9% (active) | -53.4% (active) | 46.7% | 15%
6 | Cc1ccc(C2NC(=S)N3C(c4ccc(C)cc4)NC(=S)N23)cc1 (stereo not given) | 18.7% | 5.27% (active) | 59.4% | – | 37.6% | -22.5% (active) | -26.5% (active) | 29.5% | 17.8% | 127% | 44.5% | 28.3% | 34.4% | 17.1% | 34.6% | 51.4% | 58.7% | 6.72% (active) | 13.9%
7 | COc1ccccc1N1CCCSC1=Nc1ccccc1 | 99.7% | 78.4% | 101% | – | 99% | 43.7% | 63.3% | 115% | 150% | 232% | 92.9% | 105% | 92.9% | 96.6% | 99.9% | 92.5% | 95.9% | 80.2% | 98.9%
8 | Clc1ccc(Cc2ccncc2)cc1 | 114% | 111% | 99.5% | 110% | 96.2% | 104% | 109% | 104% | – | 89.8% | 98.9% | 113% | 103% | 104% | 95.3% | 97.9% | 112% | 112% | –
9 | CCN(CC)CCCC(C)Nc1c2ccc(Cl)cc2nc2ccc(OC)cc12 (stereo not given) | 16.1% | 0.665% (active) | 19.8% | -16.1% (active) | 30.4% | -89.3% (active) | -73.1% (active) | 14.2% | -30.3% (active) | 16.3% | 35.4% | 11.4% | 35% | -87.5% (active) | – | -48.1% (active) | -57.6% (active) | 26.8% | –
10 | CC1=NN(C(=O)c2nn(-c3ccc(Cl)cc3)cc2O)C(=O)C1 | 52.4% | 15.3% | 63.2% | 56.9% | 38.4% | 74.5% | 50.9% | 34.5% | 41.8% | 28.7% | 59.6% | 47.9% | – | 64.9% | 41.5% | 40.5% | 72.1% | 67% | 51.9%
11 | COc1ccc(/C=c2\sc3n(c2=O)C(c2cc(OC)c(OC)c(OC)c2)C=C(c2ccc(OC)c(OC)c2)N=3)cc1OC (stereo not given) | 112% | 89.9% | 85.5% | 105% | 91.1% | 88.9% | 100% | 90.3% | – | 76.2% | 89.9% | 98.9% | 86.6% | 83.4% | 85.6% | 93.8% | 104% | 115% | –
12 | O=C1c2ccccc2C(=O)N1CCCCNc1ccccc1 | 102% | 149% | 79.6% | 104% | 54.1% | 106% | – | 96.8% | 110% | 90.8% | 96.8% | 86.3% | 75.5% | 105% | – | 117% | 113% | 98% | 74.6%
13 | COc1cc2c(cc1OC)C(C(CCCCCC(CCC(C)C)C1NCCc3cc(OC)c(OC)cc31)CCC(C)C)NCC2 (stereo not given) | -100% (active) | 13.6% | -81.9% (active) | – | -95.7% (active) | -92.5% (active) | -93.6% (active) | -100% (active) | -95.3% (active) | -99.5% (active) | -47.5% (active) | -99% (active) | -92.3% (active) | -96.4% (active) | -91.5% (active) | -100% (active) | – | -77.5% (active) | -97.4% (active)
14 | S=C1N(c2ccccc2)CN(C2CCCCC2)CN1c1ccccc1 | 107% | 101% | 98.2% | 109% | 118% | 2.41% (active) | 100% | 95.3% | 99.5% | 90.1% | 95.3% | 98.5% | 84% | 97.9% | 97.7% | 95.6% | 104% | – | 88.1%
15 | COc1cc(N)c2ncccc2c1SC | 104% | 122% | 95.1% | 121% | 91.2% | 98.3% | – | 112% | – | 91% | 99% | 102% | – | 107% | 110% | 93.1% | 106% | 109% | 114%
16 | COc1cc(-c2ccc(N=Nc3ccc4c(S(=O)(=O)O)ccc(N)c4c3O)c(OC)c2)ccc1N=Nc1ccc2c(S(=O)(=O)O)ccc(N)c2c1O | 122% | 121% | 106% | 93.3% | 102% | 109% | 107% | 110% | 105% | 70.9% | 110% | 107% | 98.7% | 105% | 111% | 102% | 103% | – | 102%
